Test results as given in PubChem BioAssay (NCI).
The panel holds about 83,000 compounds, 20% with a hit somewhere; the sample as a whole holds those more often.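 For each line, cells grew in 96-well plates with the test compound present at a single concentration for 48 hours.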 Unmarked numbers belong to inactive results. Calls of active or inactive are those of the source. The calls were made as follows: active = growth percent below 10; inactive = the rest.

What was measured:
Assay in all cases: NCI-60 one-dose screen, 48 h (100 = growth as untreated, 0 = no growth, -100 = all killed)
Conditions in all cases: 10 µM
DU-145 prostate = system: DU-145 prostate
K-562 leukemia = system: K-562 leukemia
MALME-3M melanoma = system: MALME-3M melanoma
MDA-MB-231 breast = system: MDA-MB-231 breast
RXF 393 renal = system: RXF 393 renal
SF-268 CNS = system: SF-268 CNS
SF-295 CNS = system: SF-295 CNS
SF-539 CNS = system: SF-539 CNS
UACC-257 melanoma = system: UACC-257 melanoma
M14 melanoma = system: M14 melanoma
HCT-15 colon = system: HCT-15 colon
HT29 colon = system: HT29 colon
SNB-75 CNS = system: SNB-75 CNS
SNB-19 CNS = system: SNB-19 CNS
U251 CNS = system: U251 CNS
PC-3 prostate = system: PC-3 prostate
SK-MEL-5 melanoma = system: SK-MEL-5 melanoma
UACC-62 melanoma = system: UACC-62 melanoma
LOX IMVI melanoma = system: LOX IMVI melanoma
SK-MEL-28 melanoma = system: SK-MEL-28 melanoma

SMILES | growth (DU-145 prostate) | growth (K-562 leukemia) | growth (MALME-3M melanoma) | growth (MDA-MB-231 breast) | growth (RXF 393 renal) | growth (SF-268 CNS) | growth (SF-295 CNS) | growth (SF-539 CNS) | growth (UACC-257 melanoma) | growth (M14 melanoma) | growth (HCT-15 colon) | growth (HT29 colon) | growth (SNB-75 CNS) | growth (SNB-19 CNS) | growth (U251 CNS) | growth (PC-3 prostate) | growth (SK-MEL-5 melanoma) | growth (UACC-62 melanoma) | growth (LOX IMVI melanoma) | growth (SK-MEL-28 melanoma)
Nc1cc(Br)c(-c2nn3c(CCC(=O)c4nc5ccccc5[nH]4)nnc3s2)c(Br)c1 | 102% | 7.05% (active) | 95.8% | 99% | 109% | 99.7% | 108% | 83.4% | 116% | 97.5% | 124% | 78.7% | 92.6% | 104% | 97.5% | 87.1% | 91.6% | 101% | 93.4% | 111%
COc1ccc2c(c1)OC(N)=C(C#N)C2c1cc(OC)c(OC)c(OC)c1 (stereo not given) | -19.5% (active) | 7.08% (active) | 26.9% | 4.49% (active) | 38.7% | 22.8% | 4.98% (active) | 4.42% (active) | 68.2% | 5.11% (active) | 14.2% | 0.78% (active) | 44.7% | 44.7% | 6.72% (active) | 19.7% | -46.2% (active) | 39% | 12.7% | 62.7%
CC(=O)C1CCC2C3CC=C4CC(SC(=N)N)CCC4(C)C3CCC12C (stereo not given) | 75.5% | -5.34% (active) | -6.9% (active) | 46.6% | 25.6% | 72% | 51.1% | 65.5% | 13.6% | 18.3% | 16.3% | 11% | 55.4% | 64.2% | 30.5% | 33% | 15.6% | 64.4% | -56% (active) | 61.5%
OCC1OC(n2cnc3c(NCc4ccco4)ncnc32)C(O)C1O (stereo not given) | 4.25% (active) | 33% | 65.5% | -5.65% (active) | -13.7% (active) | 44.6% | 26.5% | 21.7% | 86.4% | 31.2% | 6.12% (active) | 23.3% | 14.7% | 28.5% | 43.7% | 22% | 23.7% | 32.5% | -63.7% (active) | 68.1%
S=c1cnc2ccccc2[nH]1 | 103% | 99.8% | 84.6% | 111% | 114% | 95.7% | 103% | -10.4% (active) | 99.1% | 89% | 102% | 93.7% | 86.5% | 109% | 95.5% | 86.1% | 97.6% | 98.8% | 94.3% | 108%
CCN(CC)CCCC(Nc1c2ccc(Cl)cc2nc2ccc(OC)cc12)c1ccc(F)cc1 (stereo not given) | 32.6% | -42.8% (active) | -75.4% (active) | -15.2% (active) | -71.1% (active) | 67.8% | 91.5% | -82.3% (active) | -55.3% (active) | -79.2% (active) | 1.06% (active) | 5.7% (active) | 93.3% | 45.7% | -29% (active) | 73% | -95.7% (active) | 109% | -73.2% (active) | -83.5% (active)
CCOC(=O)c1cc(C(=O)c2ccc(F)cc2F)n2ccccc12 | 105% | 85.9% | 120% | 79.9% | 99.3% | 85.7% | 94.7% | 95.2% | 93.4% | 108% | 79.9% | 77.4% | 83.6% | 84.3% | 79.4% | 75.6% | 92.6% | 86.4% | 90.4% | 115%
CCOC(=O)c1cc(C(=O)c2cc(OC)cc(OC)c2)n2nc(C)ccc12 | 21.9% | 10.3% | 74.3% | 52.6% | 13.6% | 62.4% | 23.9% | 3.84% (active) | 59.5% | 11.4% | 32.2% | 3.72% (active) | 18% | 39.4% | 23.1% | 25% | 30.6% | 46.7% | 48.7% | 78.7%
